Columns and labels:
ZNF721 full-length = ZNF721 full-length (Homo sapiens, UniProt Q8TF20-2 1-923); experiment: HT-SELEX; 20 mM HEPES pH 7, 140 mM KCl, 5 mM NaCl, 1 mM K2HPO4, 2 mM MgSO4, 100 uM EGTA, ZnSO4, 0.1% Tween20; room temperature, 1 h; high values mean tight binding; conditions: protein: ivt; tags: eGFP (N-terminal); dsDNA, one strand shown
Method in brief: (§1)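 Bead-immobilised tagged transcription factor (full-length or DNA-binding-domain fragment), made in HEK293 lysate or cell-free extract, was incubated with a randomized 40-base DNA library. Binding was for 1 h at room temperature in HEPES/KCl low-stringency buffer with Tween20. After washing and heat elution, bound DNA was PCR-amplified over successive cycles and Illumina-sequenced (~3 million 60 bp reads per sample). Binding signal is a relative k-mer count in selected reads; higher means tighter binding.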

ZNF721 DBD2 = ZNF721 DBD2 (Homo sapiens, UniProt Q8TF20-2 395-923); experiment: as above; conditions: protein: ivt; tags: eGFP (N-terminal); dsDNA, one strand shown
Method in brief: as §1

Chain of ZNF721 full-length (Q8TF20 other isoform, or with tags, fused parts or gaps): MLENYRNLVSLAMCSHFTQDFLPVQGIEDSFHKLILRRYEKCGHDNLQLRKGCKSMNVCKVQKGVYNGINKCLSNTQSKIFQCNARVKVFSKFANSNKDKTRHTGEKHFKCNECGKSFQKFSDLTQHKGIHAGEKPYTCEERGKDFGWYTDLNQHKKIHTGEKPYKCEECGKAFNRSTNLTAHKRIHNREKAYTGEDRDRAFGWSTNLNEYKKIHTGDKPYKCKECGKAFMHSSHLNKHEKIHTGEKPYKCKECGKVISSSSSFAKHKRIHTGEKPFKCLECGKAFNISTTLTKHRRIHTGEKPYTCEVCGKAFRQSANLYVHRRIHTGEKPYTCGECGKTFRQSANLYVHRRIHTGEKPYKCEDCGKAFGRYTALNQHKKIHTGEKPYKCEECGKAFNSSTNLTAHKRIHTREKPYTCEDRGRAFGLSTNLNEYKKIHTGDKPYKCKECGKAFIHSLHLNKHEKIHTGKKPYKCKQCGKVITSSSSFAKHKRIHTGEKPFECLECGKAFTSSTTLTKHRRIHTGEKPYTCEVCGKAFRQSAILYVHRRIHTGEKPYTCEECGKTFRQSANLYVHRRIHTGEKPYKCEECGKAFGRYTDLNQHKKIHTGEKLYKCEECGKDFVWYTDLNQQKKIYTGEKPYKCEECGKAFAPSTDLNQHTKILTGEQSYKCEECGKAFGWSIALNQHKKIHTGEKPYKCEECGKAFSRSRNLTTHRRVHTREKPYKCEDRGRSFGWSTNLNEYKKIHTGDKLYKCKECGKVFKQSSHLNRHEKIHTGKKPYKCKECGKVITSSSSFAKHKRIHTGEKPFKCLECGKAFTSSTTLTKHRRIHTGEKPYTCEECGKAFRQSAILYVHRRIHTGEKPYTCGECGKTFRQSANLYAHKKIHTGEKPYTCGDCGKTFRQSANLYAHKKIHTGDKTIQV
Chain of ZNF721 DBD2 (Q8TF20 383-911): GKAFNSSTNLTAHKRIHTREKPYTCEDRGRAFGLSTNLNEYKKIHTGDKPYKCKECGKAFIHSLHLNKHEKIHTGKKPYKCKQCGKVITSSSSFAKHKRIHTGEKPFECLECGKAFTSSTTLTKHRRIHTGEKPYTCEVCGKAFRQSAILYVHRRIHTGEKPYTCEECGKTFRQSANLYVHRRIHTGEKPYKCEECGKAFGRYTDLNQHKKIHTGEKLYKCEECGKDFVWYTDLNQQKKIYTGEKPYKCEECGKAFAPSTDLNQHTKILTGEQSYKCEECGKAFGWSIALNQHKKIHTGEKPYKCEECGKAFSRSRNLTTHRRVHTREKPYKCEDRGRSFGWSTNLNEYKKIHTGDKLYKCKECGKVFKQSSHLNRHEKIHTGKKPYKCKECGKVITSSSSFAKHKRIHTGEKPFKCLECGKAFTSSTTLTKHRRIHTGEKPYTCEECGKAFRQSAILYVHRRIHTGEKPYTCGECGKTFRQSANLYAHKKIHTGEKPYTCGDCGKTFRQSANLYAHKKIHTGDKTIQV

Sequence | binding signal (ZNF721 full-length) [relative 10-mer count] | binding signal (ZNF721 DBD2) [relative 10-mer count]
ACAGCATACC | 0.516 | 0.692
AAAACAGGGT | 0.391 | 0.506
CAGAAAACAG | 0.147 | 0.264
ACAGTGTTGC | 0.13 | 0.341
AAAACAGGAT | 0.12 | 0.133
CAGTGTATCC | 0.208 | 0.401
AAAACAGCAT | 0.921 | 1
CAGTGTTACC | 0.128 | 0.259
AAAACAGCAG | 0.243 | 0.264
ACAGTGTATC | 0.137 | 0.202
AAACTAGCAT | 0.118 | 0.175
AAACAGCACT | 0.14 | 0.201
AAACAGAGTA | 0.198 | 0.22
AAAAACAGCG | 0.589 | 0.668
ACAGCGTCTC | 0.212 | 0.344
AAACGCTGTT | 0.236 | 0.44
AAACAGCATA | 0.56 | 0.657
AACAGAGTAC | 0.127 | 0.166
CAGCATGCCC | 0.121 | 0.244
GAAACGCTGC | 0.102 | 0.169
AAAGCAGTGT | 0.513 | 0.632
AGAAAAACAG | 0.178 | 0.208
ACGAAAACAG | 0.106 | 0.149
AAAAACTAGC | 0.103 | 0.135
AAAACAGGGG | 0.112 | 0.145
ACACTGCTTG | 0.107 | 0.138
AAACAGGGGT | 0.106 | 0.153

Sequence | binding signal (ZNF721 full-length) [relative 10-mer count] | binding signal (ZNF721 DBD2) [relative 10-mer count]
ACAGCATCCC | 0.114 | 0.088
AAAAGCAGTG | 0.383 | 0.397
AATAAAACAG | 0.132 | 0.168
AAAACAGTGT | 0.495 | 0.712
AACAGCGTCT | 0.203 | 0.347
AAAAACAGCA | 0.778 | 0.785
AAGCAGTGTA | 0.142 | 0.18
ATAAAAACAG | 0.11 | 0.148
ACAAAGCAGT | 0.146 | 0.174
CCAAAAACAG | 0.108 | 0.144
AAAACAGAGT | 0.236 | 0.279
GAGACACTGC | 0.113 | 0.128
AACAGCATAC | 0.51 | 0.709
AAACAGCATC | 0.208 | 0.21
CTGTTTTTTA | 0.204 | 0.282
ACGCTGTTTC | 0.13 | 0.199
AAACAGTGTC | 0.116 | 0.209
CAAAACAGCG | 0.142 | 0.176
AAACAGGATA | 0.111 | 0.121
AAACAGCGTC | 0.206 | 0.277
AACAGCATGC | 0.113 | 0.163
CCCTGTTTTC | 0.162 | 0.186
AACAAAACAG | 0.206 | 0.223
CGAAAAACAG | 0.174 | 0.222
CCGAAAACAG | 0.111 | 0.217
ACAGAGTACC | 0.123 | 0.152
AACAAACAGC | 0.119 | 0.0709

Sequence | binding signal (ZNF721 full-length) [relative 10-mer count] | binding signal (ZNF721 DBD2) [relative 10-mer count]
CAGTGTTGCC | 0.253 | 0.686
AAACAAACAG | 0.143 | 0.0858
AAAACTAGCA | 0.127 | 0.173
AACAGTGTTG | 0.127 | 0.327
GAAAACAGCA | 0.299 | 0.388
ACAGTGTTTC | 0.14 | 0.272
AAAAAACAGG | 0.278 | 0.289
AAGCAGCGTC | 0.112 | 0.133
CAGGGTTGCC | 0.155 | 0.49
AAAACAGTGC | 0.121 | 0.195
CAGGGTTTCC | 0.162 | 0.368
AAAAAAACAG | 0.967 | 0.753
AAACACTGTT | 0.135 | 0.266
AAACAGCGTT | 0.388 | 0.648
AAAAAACAGA | 0.261 | 0.219
GAAAAACAGC | 0.265 | 0.324
AAAAGCAGCG | 0.276 | 0.326
AAAAAACAGT | 0.466 | 0.516
AAAAACAGAG | 0.212 | 0.213
ACAGCATATC | 0.126 | 0.174
AACAGCGTAT | 0.225 | 0.366
AACAGTGTAT | 0.129 | 0.199
AAAGGAACAG | 0.113 | 0.0545
CAAAGCAGCG | 0.114 | 0.158
CAGTGTCTCC | 0.213 | 0.552
ACAAAGCAGC | 0.189 | 0.238

— PMC13541613, “GHT-SELEX demonstrates unexpectedly high intrinsic sequence specificity and complex DNA binding of many human transcription factors”
